Experimental data as given in PubChem BioAssay (NCI).
Compounds without any hit were thinned out: in the full panel of roughly 79,000, 15% have a hit. A number with no mark means an inactive call. The source made the active and inactive calls. Cut-off read from the data, not from the text of the source: active = growth inhibition above about 70%; inactive = the rest.

Assays:
[1] = NCI Yeast Anticancer Drug Screen. Data for the rad50 strain (AID 155);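 note: 0% = growth of vehicle-only cultures of the same strain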; conditions: S. cerevisiae rad50 strain growth inhibition, hits give high values
How it was run: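 DNA repair mutant yeast, compound exposure, growth read-out; inhibition is taken relative to vehicle.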

[2] = NCI Yeast Anticancer Drug Screen. Data for the mec2-1 strain (AID 157); conditions: S. cerevisiae mec2-1 strain, hits give high values
How it was run: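 Using mec2-1 yeast: add compound, measure growth, express inhibition versus vehicle-treated cultures.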

[3] = NCI Yeast Anticancer Drug Screen. Data for the sgs1 mgt1 strain (AID 161);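 note: 0% = growth of cultures given vehicle only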; conditions: S. cerevisiae sgs1 mgt1 strain, hits give high values
How it was run: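 This yeast growth screen uses a strain with defined DNA-repair lesions; compound-treated growth is compared with vehicle-treated growth.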

[4] = NCI Yeast Anticancer Drug Screen. Data for the cln2 rad14 strain (AID 165);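 note: 0% = growth equal to vehicle treated cultures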; conditions: S. cerevisiae cln2 rad14 strain, hits give high values
How it was run: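 Yeast strain cln2 rad14, bearing defects in cell cycle control and DNA repair, serves as the test system; values reflect growth inhibition compared with vehicle.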

[5] = NCI Yeast Anticancer Drug Screen. Data for the bub3 strain (AID 167); conditions: S. cerevisiae bub3 mutant strain, hits give high values
How it was run: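 In this screen, a yeast mutant lacking normal mitotic checkpoint function is challenged with compound. Relative growth versus vehicle gives the inhibition value.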

[6] = NCI Yeast Anticancer Drug Screen. Data for the mlh1 rad18 strain (AID 175); conditions: S. cerevisiae mlh1 rad18 strain growth inhibition, hits give high values
How it was run: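 Steps: expose repair-defective yeast to compound; measure growth; express inhibition against vehicle-treated controls.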

[7] = at 5.0 µM (retest, dose inferred, filed as 0.5)
[8] = at 50.0 µM (retest, dose inferred, filed as 5.0)

| Compound | growth inhibition [1, 7] [%] | growth inhibition [1, 8] | growth inhibition ([1]; at 50.0 µM) | growth inhibition [2, 7] [%] | growth inhibition [2, 8] | growth inhibition ([2]; at 50.0 µM) | growth inhibition [3, 7] [%] | growth inhibition [3, 8] | growth inhibition ([3]; at 50.0 µM) | growth inhibition [4, 7] [%] | growth inhibition [4, 8] | growth inhibition ([4]; at 50.0 µM) | growth inhibition [5, 7] [%] | growth inhibition [5, 8] | growth inhibition ([5]; at 50.0 µM) | growth inhibition [6, 7] | growth inhibition [6, 8] | growth inhibition ([6]; at 50.0 µM) |
| --- | --- | --- | --- | --- | --- | --- | --- | --- | --- | --- | --- | --- | --- | --- | --- | --- | --- | --- |
| CC(CCN)(CCN)[N+](=O)[O-] | 16 | 18% | 8.3% | -1 | -27% | 15.8% | -4 | 27% | -13.6% | -25 | -2% | 46.3% | -5 | -1% | 6.9% | 4% | 9% | 15.4% |
| CCOc1ccc(N=Nc2ccccc2)cc1 | -11 | -58% | 1.8% | -25 | -35% | 37.1% | -8 | -39% | -19.8% | 0 | -27% | 38% | -13 | -39% | -12.6% | -9% | -49% | -11.9% |
| CN(C)c1nc(-c2ccccc2)cc(-c2ccc(O)cc2)n1 | 14 | 93% (active) | 36.8% | -10 | 27% | 13.7% | 22 | 92% (active) | 45.9% | 22 | 48% | 45.5% | -2 | 77% (active) | 60.5% | 24% | 88% (active) | 68.2% |
| O=Cc1ccc2ccc3ccccc3c2c1 | -8 | 85% (active) | 85.9% (active) | 8 | 66% | 41.4% | 6 | 56% | 79.1% (active) | -19 | 94% (active) | 21.2% | -27 | 95% (active) | 70.8% (active) | -7% | 93% (active) | 84.9% (active) |
| O=C(CC(c1ccccc1)c1ccccc1)NCCCCN1CCCCCCC1 | 27 | 89% (active) | 12% | 19 | 96% (active) | -9% | 25 | 94% (active) | 22.9% | 2 | 90% (active) | 89.7% (active) | 5 | 93% (active) | 26.4% | 16% | 93% (active) | 19.4% |
| CCCCCC(C)C1=NC(C)(C)CC(C)O1 (configuration not stated) | -153 | -154% | 5.85% | -51 | -57% | -3.85% | -64 | -68% | -0.45% | -62 | -64% | 32.4% | -73 | -81% | -3.2% | -139% | -116% | 12.1% |
| CN(Cc1ccccc1)CC(O)c1cc(-c2ccc(Cl)cc2)nc2ccccc12 (configuration not stated) | -1 | 99% (active) | 98.8% (active) | 2 | 100% (active) | 98.5% (active) | 24 | 100% (active) | 99.2% (active) | 1 | 99% (active) | 98.4% (active) | 7 | 99% (active) | 98% (active) | 10% | 99% (active) | 98.3% (active) |
| CC1(C)OC2C(COC(c3ccccc3)(c3ccccc3)c3ccccc3)OC(n3cnc4c(=O)[nH]cnc43)C2O1 (configuration not stated) | 43 | 97% (active) | 69% | 62 | 99% (active) | 62% | 24 | 99% (active) | 56.5% | 19 | 97% (active) | 50.9% | 30 | 98% (active) | 49.9% | 84% (active) | 98% (active) | 61.9% |
| COC(=O)c1ccccc1NC(=S)NN(C)C | 13 | 20% | -0.25% | 7 | 17% | -14.3% | -5 | 16% | -8.9% | 9 | 11% | 18.2% | -20 | 36% | 3.85% | 16% | 28% | -2% |
| CCOC(=O)Nc1cc2c(cn1)[nH]c1ccccc12 | -3 | 46% | -0.8% | 7 | 72% (active) | -12.2% | -1 | 52% | 8.35% | 1 | 25% | -0.4% | 2 | 38% | 3.25% | 5% | 86% (active) | 5.3% |
| N#CC(c1ccc(Cl)cc1)c1ccc([N+](=O)[O-])cc1 (configuration not stated) | -12 | 52% | 40.9% | -16 | 37% | 20.5% | 2 | 84% (active) | 60.9% | -4 | 53% | 3.95% | 2 | 86% (active) | 64.3% | -5% | 88% (active) | 45.5% |
| C(=C1/CNC/C(=C/c2ccccc2)C1)/c1ccccc1 | 11 | 99% (active) | 99.5% (active) | 17 | 99% (active) | 99.6% (active) | 16 | 96% (active) | 99.5% (active) | 27 | 99% (active) | 99.2% (active) | 6 | 99% (active) | 99.3% (active) | -1% | 97% (active) | 99.3% (active) |
| O=[N+]([O-])c1ncn(C2OC(CO)C(O)C2O)c1S (configuration not stated) | -5 | -3% | -2.85% | 2 | -8% | 24.6% | -1 | -3% | 14.6% | -3 | -5% | 66.1% | -12 | -14% | 1.15% | -6% | -8% | 8.05% |
| N#CC1C2CCC3(CC2CCN1C(=O)c1ccccc1)OCCO3 (configuration not stated) | -1 | 59% | 32.5% | -1 | 76% (active) | 72.2% (active) | -6 | 60% | 43% | -7 | 78% (active) | 71.8% (active) | 12 | 82% (active) | 82.8% (active) | -7% | 77% (active) | 60.9% |
| CCCCN(CCC(=O)O)c1ccc(/C=C\c2ccnc3ccccc23)cc1 | 8 | 89% (active) | 94.2% (active) | 6 | 89% (active) | 93.5% (active) | 21 | 90% (active) | 95.6% (active) | 15 | 82% (active) | 88.7% (active) | -2 | 68% | 96.3% (active) | 0% | 89% (active) | 93% (active) |
| CN1CCN(CCCN)CC1 | -8 | 8% | 3.7% | -3 | -25% | 25.1% | -4 | -3% | -29.9% | 4 | -4% | 29.9% | 17 | -14% | -18% | -2% | 5% | 11.1% |
| CC1CCN(SSc2nc3ccccc3s2)CC1 | 31 | 91% (active) | 28.4% | 36 | 94% (active) | 80.5% (active) | 51 | 96% (active) | 77.4% (active) | 44 | 70% (active) | 21.4% | 61 | 97% (active) | 82% (active) | 30% | 73% (active) | 79% (active) |
| COc1ccc(-c2cc(-c3ccco3)c(C#N)c(=S)n2C2OC(CO)C(O)C(O)C2O)cc1 (configuration not stated) | -8 | 1% | 5.1% | 3 | -12% | 4.3% | -1 | -3% | -15.2% | 15 | 16% | 30.1% | 2 | 7% | -3% | 10% | 20% | 4.1% |
| CCN(CC)CCOC(=O)C1CCCCC1C(=O)C1CCCCC1 (configuration not stated) | -3 | 3% | 29.4% | -3 | 0% | -1.6% | -7 | 5% | 21.4% | -2 | 8% | 34.5% | -3 | 14% | 0.85% | 1% | 1% | 11.7% |
